Hits are enriched below; roughly 18% of the tested compounds scored in any of these assays.
GCN5L2 inh: qHTS Assay for Inhibitors of GCN5L2. GCN5L2 HAT assay, ThioGlo1 CoA-SH fluorescence. Histone acetyltransferase KAT2A (Homo sapiens), Q92830. Potency, µM (series often up to 58.9 µM), usual class: inhibitors. actives 0.21% (n = 390,000). AID 504327, 2011
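Free CoA generated was detected with ThioGlo1 (50uM) fluorescence at Ex340nm/Em540nm, read immediately and after 20 min at room temperature. Enzyme, 20 nM in HEPES pH 7.5 buffer, saw compounds 15 min before adding 75uM H3(1-25) peptide and 70uM acetyl-CoA.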
TDP1 cell CPT: qHTS for Inhibitors of human tyrosyl-DNA phosphodiesterase 1 (TDP1): qHTS in cells in presence of CPT; chicken DT40 Tdp1-/-;hTDP1 cells + 20 nM CPT, ATP luminescence, 48 h; Potency, µM (highest dose often 46.2 µM), actives largely listed as inhibitors; actives 12% (n = 420,000); AID 686979, 2013; note: nearly all actives have a fitted effect of over 55% in size
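Chicken DT40 Tdp1-/- cells complemented with human TDP1, 400 cells/well, exposed to compounds plus 20 nM camptothecin for at least 48 h at 37 C; viability read as ATP content by CellTiter-Glo luminescence.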
TDP1 block: qHTS Assay for Inhibitors of Tyrosyl-DNA Phosphodiesterase (TDP1); Tyrosyl-DNA phosphodiesterase 1 (Homo sapiens), Q9NUW8; recombinant TDP1, AlphaScreen DNA substrate cleavage; Potency, µM (top dose mostly 130 µM), usual class: inhibitors; actives 0.28% (n = 350,000); AID 485290, 2010; note: nearly all actives have a fitted effect of over 40% in size
Target sequence (Q9NUW8 whole entry, looked up): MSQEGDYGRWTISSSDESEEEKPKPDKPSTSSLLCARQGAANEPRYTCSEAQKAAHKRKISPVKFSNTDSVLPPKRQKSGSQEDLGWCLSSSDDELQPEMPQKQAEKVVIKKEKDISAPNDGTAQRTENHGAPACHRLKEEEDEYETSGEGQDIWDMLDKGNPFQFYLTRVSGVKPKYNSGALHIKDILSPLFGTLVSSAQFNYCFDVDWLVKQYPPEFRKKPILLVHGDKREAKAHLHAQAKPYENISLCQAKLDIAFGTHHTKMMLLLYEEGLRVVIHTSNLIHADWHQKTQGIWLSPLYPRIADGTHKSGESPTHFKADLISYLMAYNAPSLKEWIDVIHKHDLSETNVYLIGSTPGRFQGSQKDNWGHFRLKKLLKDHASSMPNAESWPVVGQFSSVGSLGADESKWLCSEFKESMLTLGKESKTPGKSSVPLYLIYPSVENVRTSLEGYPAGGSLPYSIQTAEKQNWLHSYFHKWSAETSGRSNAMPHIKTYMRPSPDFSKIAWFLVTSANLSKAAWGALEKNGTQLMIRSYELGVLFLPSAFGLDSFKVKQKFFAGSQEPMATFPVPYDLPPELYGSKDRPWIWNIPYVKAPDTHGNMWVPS
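Here, a 5' biotin and 3' phosphotyrosine-FITC DNA oligonucleotide reports Tdp1 activity: intact substrate bridges AlphaScreen beads, while cleavage leaves a 3' phosphate and drops signal. All incubations at room temperature.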
VDR inhibitor: Inhibitors of the vitamin D receptor (VDR): qHTS | VDR-SRC2-3 peptide fluorescence polarization, 2 h | Potency, µM, hits mostly inhibitors | actives 0.93% (n = 400,000) | Vitamin D3 receptor (Homo sapiens), P11473 | AID 504847, 2011
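Two reagent solutions held at 4 deg C in the dark were dispensed, compounds pinned at 23 nl, and the mixture incubated 2 h at room temperature. Read-out: fluorescence polarization of VDR–SRC2-3 peptide binding.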
DT40 TDP1 no CPT: qHTS for Inhibitors of human tyrosyl-DNA phosphodiesterase 1 (TDP1): qHTS in cells in absence of CPT | DT40 Tdp1-/- hTDP1 cells, no CPT, ATP luminescence, 48 h | Potency, µM (highest dose often 46.2 µM), most hits filed as inhibitors | actives 15% (n = 420,000); note: nearly all actives have a fitted effect of over 55% in size
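Chicken DT40 Tdp1-/- cells complemented with human TDP1, screened without camptothecin (DMSO vehicle only), 400 cells/well. Compounds pin-transferred, cells incubated at 37 °C for at least 48 hr. Growth read as ATP-dependent luminescence (CellTiter-Glo, 30 min at RT).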
PLK1 PBD inh: qHTS for Inhibitors of PLK1-PDB (polo-like kinase 1 - polo-box domain): Primary Screen; actives 2.8% (n = 360,000); AID 720504, 2013; Plk1 PBD binding of FITC phosphopeptide, fluorescence polarization; Potency, µM, most hits filed as inhibitors; Serine/threonine-protein kinase PLK1 (Homo sapiens), P53350; note: series mostly up to about 57 µM; nearly all actives have a fitted effect of over 65% in size
A number is an active result; – = inactive; ? = inconclusive; · = no result shown; ! = not confirmed by another sample; [ ] = remark or other dose. Calls come from the whole dose curve; as a rule, active = well fitted curve in the direction sought with a large enough effect; inconclusive = small, poorly fitted or top-dose-only effect, or another doubt; inactive = no such curve, though single readings can be large; an effect the other way counts as inactive or inconclusive.

SMILES	GCN5L2 inh	TDP1 cell CPT	TDP1 block	VDR inhibitor	DT40 TDP1 no CPT	PLK1 PBD inh
Cc1cnc(C(=O)NNC(=O)c2ccc(Br)cc2)cn1	–	3.66µM	–[0.505 µM]	–	5.8µM	–
CCC(=O)O[C@@H](OP(=O)(CCCCc1ccccc1)CC(=O)N1C[C@H](C2CCCCC2)C[C@H]1C(=O)O)C(C)C (stereo not given in full)	–	·	·	–	·	·
CCc1cccc(CC)c1N(COC)C(=O)Cn1c(CC)nc2ccccc21	–	–	·	–	?	·
CCc1nnc(NC(=O)CSc2nnc3nc(C)cc(C)n23)s1	–	–	·	–	–	–
Cc1cc(C)c2c(=O)cc(C(=O)Nc3sc4c(c3C#N)CCCC4)oc2c1	–	–	–	–	?	·
CC1=C(C(=O)Nc2ccc(C)c(C)c2)C2(CCCCCC2)OC1=O	–	15µM	–	–	?	·
Cc1ccc2[nH]c3c(c2c1)CN(C(=O)CN1CCCCC1)CC3	–	?	–	–	?	–
O=C(Nc1nc2c(F)cccc2s1)c1ccc([N+](=O)[O-])o1	–	13µM	·	–	16µM	–
COc1ccc(OCC(=O)Nc2ccccc2C(=O)OCc2cc(=O)n3nc(C)sc3n2)cc1	–	?	–	–	?	·
O=C(c1cccs1)N1CCN(c2ncc(C(F)(F)F)cc2Cl)CC1	–	?	–	–	?	–
Cc1ccc(S(=O)(=O)N2CCSC2C(=O)O)cc1 (stereo not given)	–	–	–	–	–	–
COCCNC(=O)c1cc2c(c(-c3cccc(-c4cccc(OC)c4)c3)n1)[C@H](CCO)N(S(=O)C(C)(C)C)C2 (stereo not given in full)	·	?	·	·	?	–
CC(C)(C)OC(=O)Cc1nnc(-c2nc3ccccc3[nH]2)o1	·	·	–	·	·	·
COc1ccc(CCNC(=O)COc2ccc(N(C)S(=O)(=O)c3ccc(C)cc3)cc2)cc1OC	–	?	–	–	16µM	–
c1coc(-c2nc3cc4ccccc4cc3nc2-c2ccco2)c1	·	·	?	22µM	·	·
Cc1ccc(-n2ncc(C#N)c2/N=C/N2CCN(C)CC2)cc1	–	–	–	–	–	–
O=C(/C=C/c1cccc(Cl)c1)NCc1ccccc1	–	–	–	–	–	–
C[C@@H]1CC[C@H]2C(=O)O[C@H](CN=[N+]=[N-])CN2[C@@H]1c1ccc(Br)cc1	·	·	–[21 µM]	·	·	·
O=C(N/N=C\c1ccc([N+](=O)[O-])s1)c1cncc(Br)c1	?	5.2µM	–	–	3.3µM	–
COc1cc(/C=C2/NC(=O)N(Cc3ccccc3F)C2=O)cc(OC)c1OC	–	?	–	–	16.4µM	–
CCc1cccc(CC)c1NC(=O)C(CC)n1nc(C)n2c(cc3cc(C)ccc32)c1=O (stereo not given)	–	?	–	–	21µM	·
COc1ccccc1C(=O)N1CCN(Cc2c[nH]c3ccccc23)CC1	–	15µM	·	–	16µM	–
CC(OC(=O)c1cc(=O)[nH]c2ccccc12)C(=O)N1C(C)CCCC1C (stereo not given)	–	?	–	–	–	–
CCc1ccc(NC(=O)Cn2c(SCc3ccc(C)cc3)nc3ccncc32)cc1	·	?	–	–	?	·
CCc1nn(CC(=O)NCCCN(CC)CC)c(=O)c2cc3sc(C)cc3n12	–	–	–	–	?	–
SMILES	GCN5L2 inh	TDP1 cell CPT	TDP1 block	VDR inhibitor	DT40 TDP1 no CPT	PLK1 PBD inh
Cc1ccc(C)c(C(C)NC(=O)c2ccc(Br)o2)c1 (stereo not given)	–	?	–	–	?	–
COc1ccc(CNCCC2(Cc3ccccc3)CC(C)N(C)CC2C)cc1OC (stereo not given)	–	?	–	–	15µM	–
Cc1ccc(-n2ncc3c2CCCC3NC(=O)c2csnn2)cc1C (stereo not given)	–	?	–	–	?	–
O=S(=O)(NCCc1csc2nc(-c3ccccc3)nn12)c1cccs1	–	?	–	–	16µM	·
CCc1cc2c(c(CC)n1)CCC(=O)N2Cc1ccc(-c2ccccc2-c2nn[nH]n2)cc1	–	–	–	–	–	·
CC1=N/C(=C\c2ccc3c(c2)OCO3)C(=O)N1c1ccc(C(=O)O)cc1	–	?	–	–	?	–
O=C(Nc1ccn(CCCNCCCN2CCCC2=O)c(=O)n1)OCc1ccccc1	·	–	·	–	–	–
O=[N+]([O-])c1cc(Cl)cc(/C=N/NC(=S)Nc2ccc(S(=O)(=O)N3CCOCC3)cc2)c1O	?	?	–	–	?	16.8µM
COc1ccc(C2=NS(=O)(=O)N(C)C(C(=O)Nc3cc(OC)c(OC)c(OC)c3)=C2)cc1	–	12µM	–	–	15µM	–
CS(=O)(=O)N1CCN(c2ccc([N+](=O)[O-])c(NCc3ccccc3)c2)CC1	–	?	–	–	?	–
CC(C)(C)c1ccc(S(=O)(=O)/C=C\C#N)cc1	28µM	0.47µM	–	2µM	0.53µM	·
CCOC(=O)/C(C#N)=C1\CCCN1CC(N)=S	–	–	–	?	–	21µM
CCCCCCNC(=O)CCCCCNS(=O)(=O)c1ccc(OC)cc1	–	18µM	–	–	?	–
Cc1cc(C)cc(C(=O)N(C)[C@H](Cc2ccc(-c3ccccc3)cc2)C(=O)N[C@@H](Cc2c[nH]c3ccccc23)C(=O)O)c1	32µM!	–	–	?	–	·
Clc1cccc(Cl)c1-c1noc(CN2CCOCC2)n1	–	–	–	–	–	–
COc1cccc(-c2nnc3n2N=C(c2ccccc2OC)CS3)c1	·	·	–	·	·	·
Cc1ccccc1-c1nnc(SCC(=O)N2CCCc3ccccc32)o1	–	?	–	–	?	·
Cc1cccc(CNC(=O)c2sc3ncnc(N(C)C4CCCCC4)c3c2C)c1	–	18µM	–	–	21µM	·
COC(=O)CC(NC(=O)CN1CCN(c2ccc(F)cc2)CC1)c1cccc(F)c1 (stereo not given)	–	–	·	–	–	–
CCNC(=O)CC1SC(=Nc2ccc(C)c([N+](=O)[O-])c2)N(C)C1=O (stereo not given)	·	–	·	–	?	–
CCN(CC(=O)Nc1ccccc1OC)C(=O)c1cc(S(=O)(=O)N2CCCCCC2)ccc1OC	–	16µM	–	–	12µM	–
CCCCCc1cc(=O)oc2c(C(CCN(CC)CC)c3ccc(N(C)C)cc3)c(OC)cc(OC)c12 (stereo not given)	–	?	–	–	16µM	–
